According to PubChem BioAssay AID1159580 (chemical genetic matrix, 2015):
Several values for one entry are separate records, joined by “and”; a condition that tells them apart may be missing. Equal values may be shown once. In all, about 5,500 compounds went through this assay and about 2,000 (36%) were called active. Not shown: some 18% with an inconclusive outcome. Cut-off read from the data, not from the text of the source: active = normalized growth mostly below about 0.91 (no sharp cut-off); inconclusive = no clear call, values can overlap the other calls; inactive = mostly above about 0.92. The list shows a part of the results.

Test: chemical genetic growth profiling, strain panel (AID 1159580);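 note: tested at 20 µM; growth read once vehicle control cultures reached saturation at 30 °C; 1 = growth at the plate median or of vehicle wells; lower values mean less growth of the strain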
Settings: S. cerevisiae deletion strains, growth OD

Measured: normalized growth

Cc1ccccc1C(OCCN(C)C)c1ccccc1 (centres undefined)
inactive: locus YAL021C, strain ccr4, active compounds read low 0.977 | locus YAL026C, strain drs2, active compounds read low 1 | locus YAL030W, strain snc1, active compounds read low 1 | locus YAL040C, strain CLN3, active compounds read low 0.992 | locus YBL061C, strain skt5, active compounds read low 1 | locus YBR009C, strain hhf1, active compounds read low 0.996 | locus YBR021W, strain FUR4, active compounds read low 0.913 | locus YBR023C, strain chs3, active compounds read low 1.01 | locus YBR171W, strain sec66, active compounds read low 1.01 | locus YBR229C, strain ROT2, active compounds read low 1 | locus YBR231C, strain swc5, active compounds read low 1 | locus YBR279W, strain paf1, active compounds read low 0.993 | locus YCL011C, strain gbp2, active compounds read low 1.01 | locus YCL016C, strain dcc1, active compounds read low 1.01 | locus YCL029C, strain bik1, active compounds read low 1.01 | locus YCL061C, strain MRC1 (second series), active compounds read low 0.987 | locus YCL061C, strain MRC1, active compounds read low 1.01 | locus YCL069W, strain vba3, active compounds read low 1.01 | locus YCR088W, strain abp1, active compounds read low 1 | locus YDL005C, strain med2, active compounds read low 0.986 | locus YDL035C, strain GPR1, active compounds read low 1.01 | locus YDL040C, strain nat1, active compounds read low 1.01 | locus YDL074C, strain BRE1, active compounds read low 0.959 | locus YDL101C, strain DUN1, active compounds read low 1 | locus YDL134C, strain PPH21, active compounds read low 1.01 | locus YDL185W, strain tfp1, active compounds read low 1.02 | locus YDL192W, strain arf1, active compounds read low 1.01 | locus YDR001C, strain nth1, active compounds read low 1.01 | locus YDR069C, strain doa4, active compounds read low 0.994 | locus YDR101C, strain arx1, active compounds read low 1.01 | locus YDR137W, strain rgp1, active compounds read low 1.07 | locus YDR150W, strain NUM1, active compounds read low 0.994 | locus YDR159W, strain sac3, active compounds read low 1.01 | locus YDR162C, strain NBP2, active compounds read low 0.993 | locus YDR195W, strain ref2 0.996 | locus YDR297W, strain sur2, active compounds read low 1.01 | locus YDR318W, strain mcm21, active compounds read low 1.02 | locus YDR334W, strain swr1, active compounds read low 1.01 | locus YDR335W, strain msn5, active compounds read low 1 | locus YDR363W, strain ESC2, active compounds read low 0.998 | locus YDR388W, active compounds read low 1.01 | locus YDR392W, strain spt3, active compounds read low 0.966 | locus YDR502C, strain sam2, active compounds read low 1.01 | locus YEL003W, strain gim4, active compounds read low 0.981 | locus YEL037C, strain rad23, active compounds read low 0.999 | locus YEL061C, strain CIN8 (second series), active compounds read low 1.01 | locus YEL061C, strain CIN8, active compounds read low 1 | locus YER002W, strain NOP16, active compounds read low 1.01 | locus YER015W, strain faa2, active compounds read low 1 | locus YER016W, strain bim1, active compounds read low 0.998 | locus YER110C, active compounds read low 1.01 | locus YER111C, strain swi4, active compounds read low 1 | locus YER155C, strain BEM2 (second series), active compounds read low 1.01 | locus YER155C, strain BEM2, active compounds read low 1.01 | locus YER167W, strain BCK2, active compounds read low 1 | locus YFR010W, strain ubp6, active compounds read low 1 | locus YGL078C, strain dbp3, active compounds read low 1 | locus YGL086W, strain mad1, active compounds read low 0.994 | locus YGL167C, strain pmr1, active compounds read low 1.01 | locus YGL173C, strain kem1, active compounds read low 0.994 | locus YGL227W, strain vid30, active compounds read low 1.02 | locus YGL240W, strain doc1, active compounds read low 0.994 | locus YGL248W, strain PDE1, active compounds read low 1 | locus YGL253W, strain hxk2, active compounds read low 1.01 | locus YGR078C, strain PAC10, active compounds read low 1 | locus YGR135W, strain pre9, active compounds read low 1 | locus YGR252W, strain gcn5, active compounds read low 0.902 | locus YHR013C, strain ard1, active compounds read low 0.986 | locus YHR027C, strain rpn1, active compounds read low 0.997 | locus YHR030C, strain SLT2, active compounds read low 1 and 0.992 | locus YHR079C, strain IRE1 (second series), active compounds read low 1.02 | locus YHR079C, strain IRE1, active compounds read low 0.973 | locus YHR094C, strain hxt1, active compounds read low 1 | locus YHR129C, strain ARP1, active compounds read low 1.01 | locus YHR142W, strain chs7, active compounds read low 1.01 | locus YHR200W, strain rpn10, active compounds read low 1.01 | locus YIL066C, strain RNR3, active compounds read low 1.01 | locus YIL073C, strain SPO22, active compounds read low 1.05 | locus YIL125W, strain kgd1, active compounds read low 0.994 | locus YIR030C, strain dcg1, active compounds read low 1.02 | locus YJL092W, strain hpr5, active compounds read low 1.01 | locus YJL095W, strain BCK1 (second series), active compounds read low 1.01 | locus YJL095W, strain BCK1, active compounds read low 0.983 and 0.99 | locus YJL115W, strain asf1, active compounds read low 0.992 | locus YJL129C, strain trk1, active compounds read low 0.986 | locus YJL134W, strain LCB3, active compounds read low 1 | locus YJL154C, strain vps35, active compounds read low 1 | locus YJL164C, strain tpk1, active compounds read low 0.991 | locus YJL166W, strain qcr8, active compounds read low 1.01 | locus YJL168C, strain set2, active compounds read low 1.01 | locus YJL187C, strain SWE1 (second series), active compounds read low 1 | locus YJL187C, strain SWE1, active compounds read low 1.01 | locus YJR043C, strain POL32, active compounds read low 0.995 | locus YJR066W, strain TOR1, active compounds read low 0.952
